# Source: ChEMBL document CHEMBL3988442, “University of Dundee, Small-Polar-MMV Screening Library” (2021)
# For some of these results: Results with a measured potency or affinity are listed apart.
# Experiments:
# Parameters in all cases: scale not given: direction of the effect not stated beside the values
# [1] = target: Protein translocase subunit SecA (Escherichia coli (strain K12)) (UniProt P10408); assay: Assay to Identify E. coli SecA ATPase Inhibitors; type: functional; settings: 30 µM
# [2] = target: T1, Ubiquitin-activating enzyme e1, putative (Leishmania donovani (strain BPK282A1)) (UniProt E9BSI1); assay: Leishmania donovani Ubiquitin Activating Enzyme (LdE1); type: functional; settings: 30 µM
# T1 sequence (whole entry): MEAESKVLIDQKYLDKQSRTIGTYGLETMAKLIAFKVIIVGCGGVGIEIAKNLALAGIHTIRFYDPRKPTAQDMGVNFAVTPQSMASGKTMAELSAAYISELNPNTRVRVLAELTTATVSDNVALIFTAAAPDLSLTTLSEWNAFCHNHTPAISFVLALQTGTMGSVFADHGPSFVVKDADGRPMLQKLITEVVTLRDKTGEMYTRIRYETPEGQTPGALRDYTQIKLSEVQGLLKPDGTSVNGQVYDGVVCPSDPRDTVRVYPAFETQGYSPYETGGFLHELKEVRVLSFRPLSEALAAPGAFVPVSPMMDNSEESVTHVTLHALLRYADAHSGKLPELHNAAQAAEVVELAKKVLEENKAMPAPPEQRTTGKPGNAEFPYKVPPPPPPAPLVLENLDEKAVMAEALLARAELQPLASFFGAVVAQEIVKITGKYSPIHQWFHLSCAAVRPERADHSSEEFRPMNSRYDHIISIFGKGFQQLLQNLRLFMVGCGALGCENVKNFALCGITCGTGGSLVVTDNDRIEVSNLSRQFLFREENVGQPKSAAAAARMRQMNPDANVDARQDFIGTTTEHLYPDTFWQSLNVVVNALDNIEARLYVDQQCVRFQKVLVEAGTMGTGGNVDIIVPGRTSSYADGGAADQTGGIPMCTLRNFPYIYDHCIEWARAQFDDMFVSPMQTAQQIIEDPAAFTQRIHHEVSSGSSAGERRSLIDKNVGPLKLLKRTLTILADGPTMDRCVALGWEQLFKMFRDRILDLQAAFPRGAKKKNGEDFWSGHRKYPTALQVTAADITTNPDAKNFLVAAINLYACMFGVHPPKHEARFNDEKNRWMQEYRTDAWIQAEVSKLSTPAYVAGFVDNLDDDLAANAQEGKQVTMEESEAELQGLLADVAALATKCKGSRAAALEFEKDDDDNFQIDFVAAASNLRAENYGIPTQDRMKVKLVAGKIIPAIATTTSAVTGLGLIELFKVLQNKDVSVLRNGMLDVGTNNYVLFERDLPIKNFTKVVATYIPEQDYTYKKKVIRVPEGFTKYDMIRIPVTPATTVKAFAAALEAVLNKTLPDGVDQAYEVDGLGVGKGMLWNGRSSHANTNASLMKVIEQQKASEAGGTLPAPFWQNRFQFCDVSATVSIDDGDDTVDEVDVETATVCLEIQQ
# [3] = target: AMP-activated protein kinase, AMPK (Homo sapiens) (UniProt P54646+O43741+P54619+Q9UGJ0+Q9Y478+Q13131+Q9UGI9); assay: AMP-dependent Kinase enzyme assay. An in vitro enzyme assay that detects ADP turnover that is directly proportional to AMPK activity. This uses naive AMPK that is activated during the assay with MK-8722; type: functional; settings: 30 µM
# [4] = target: Sialic acid-binding Ig-like lectin 9 (Homo sapiens) (UniProt Q9Y336); assay: Hs-Siglec9 ALPHAscreen SOP 20170721; settings: 10 µM
# Sialic acid-binding Ig-like lectin 9 (Homo sapiens), sequence (Q9Y336 whole entry): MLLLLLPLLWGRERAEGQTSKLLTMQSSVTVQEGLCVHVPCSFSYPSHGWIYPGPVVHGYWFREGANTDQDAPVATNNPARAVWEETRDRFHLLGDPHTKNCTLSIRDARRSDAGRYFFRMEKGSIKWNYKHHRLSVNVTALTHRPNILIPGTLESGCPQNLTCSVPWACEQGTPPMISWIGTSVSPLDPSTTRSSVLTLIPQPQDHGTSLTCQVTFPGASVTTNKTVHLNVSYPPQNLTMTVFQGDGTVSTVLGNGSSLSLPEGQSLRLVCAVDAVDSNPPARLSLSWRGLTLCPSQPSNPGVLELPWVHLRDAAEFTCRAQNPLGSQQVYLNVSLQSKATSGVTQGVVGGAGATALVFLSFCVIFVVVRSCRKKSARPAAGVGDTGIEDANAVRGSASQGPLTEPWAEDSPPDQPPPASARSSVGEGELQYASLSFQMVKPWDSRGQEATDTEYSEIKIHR
# [5] = system: Trypanosoma cruzi; assay: Trypanosoma cruzi phosphomannomutase and mannose-1-phosphate guanylyltransferase assay; type: functional; settings: 10 µM
# [6] = target: T2, Arginase-2, mitochondrial (Homo sapiens) (UniProt P78540); assay: in vitro enzyme assay to detect the production of urea directly proportional to the activity of Arginase II; type: functional; settings: 33.3 µM; also: in the data most compounds retested in dose-response had high values
# T2 sequence (whole entry): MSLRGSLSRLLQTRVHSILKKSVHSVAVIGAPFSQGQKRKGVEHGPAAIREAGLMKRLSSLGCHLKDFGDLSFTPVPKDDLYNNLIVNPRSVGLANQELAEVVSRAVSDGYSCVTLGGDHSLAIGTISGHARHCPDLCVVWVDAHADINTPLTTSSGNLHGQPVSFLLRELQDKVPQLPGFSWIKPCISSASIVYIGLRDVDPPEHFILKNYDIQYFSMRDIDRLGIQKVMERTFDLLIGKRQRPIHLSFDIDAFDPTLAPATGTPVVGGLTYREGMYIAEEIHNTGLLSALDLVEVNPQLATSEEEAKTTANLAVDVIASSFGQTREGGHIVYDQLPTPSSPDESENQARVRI
# [7] = target: T3, Proteasome subunit beta (Trypanosoma cruzi) (UniProt O96673); assay: Trypanosoma cruzi proteasome chymotrypsin-like activity (TcProtChymo) assay.; also: in the data most compounds retested in dose-response had high values; type: functional; settings: 9.37 µM
# T3 sequence (whole entry): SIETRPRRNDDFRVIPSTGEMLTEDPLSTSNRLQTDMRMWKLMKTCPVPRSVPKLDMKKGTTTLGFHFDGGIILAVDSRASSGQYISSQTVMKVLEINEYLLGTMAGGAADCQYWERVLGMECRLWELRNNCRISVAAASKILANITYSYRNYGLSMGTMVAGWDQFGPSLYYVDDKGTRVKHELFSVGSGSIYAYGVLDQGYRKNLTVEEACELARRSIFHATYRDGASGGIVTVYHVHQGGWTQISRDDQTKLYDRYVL
# [8] = species: Homo sapiens; assay: To identify inhibition of the IFN signalling (Jak-Stat) pathway via expression of an eGFP reporter gene under the control of an IFN-stimulated response element (ISRE) containing MxA promoter.; type: functional; settings: 30 µM
# [9] = target: T4, Tyrosyl-tRNA synthetase, putative (Trypanosoma cruzi (strain CL Brener)) (UniProt Q4DSP6); assay: Trypanosoma cruzi tyrosyl tRNA synthetase (TcYRS) _High Tyrosine SOP; type: functional; settings: 30 µM; also: in the data most compounds retested in dose-response had high values
# T4 sequence (whole entry): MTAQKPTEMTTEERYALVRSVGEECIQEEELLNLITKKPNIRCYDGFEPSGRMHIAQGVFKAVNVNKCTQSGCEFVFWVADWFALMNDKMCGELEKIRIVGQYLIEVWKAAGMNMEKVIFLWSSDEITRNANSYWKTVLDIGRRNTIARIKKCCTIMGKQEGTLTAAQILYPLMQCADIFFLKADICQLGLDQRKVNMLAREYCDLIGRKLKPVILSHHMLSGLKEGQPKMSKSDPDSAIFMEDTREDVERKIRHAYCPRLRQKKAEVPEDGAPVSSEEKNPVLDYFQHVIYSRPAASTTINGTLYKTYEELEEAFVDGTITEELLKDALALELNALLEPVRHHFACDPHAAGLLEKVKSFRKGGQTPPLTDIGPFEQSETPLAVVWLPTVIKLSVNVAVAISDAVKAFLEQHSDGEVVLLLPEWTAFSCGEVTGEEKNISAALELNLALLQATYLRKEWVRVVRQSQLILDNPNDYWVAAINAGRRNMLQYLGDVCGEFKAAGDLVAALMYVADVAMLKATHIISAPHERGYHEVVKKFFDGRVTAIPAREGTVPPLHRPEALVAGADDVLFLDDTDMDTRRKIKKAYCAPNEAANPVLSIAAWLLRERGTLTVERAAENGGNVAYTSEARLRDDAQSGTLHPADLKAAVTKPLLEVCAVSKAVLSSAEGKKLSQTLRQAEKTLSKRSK
# [10] = target: T4, Tyrosyl-tRNA synthetase, putative (Trypanosoma cruzi (strain CL Brener)); assay: Trypanosoma cruzi tyrosyl tRNA synthetase (TcYRS) SOP; type: functional; settings: 30 µM
# [11] = target: Chromo domain-containing protein 1 (Saccharomyces cerevisiae (strain ATCC 204508 / S288c) (Baker's yeast)) (UniProt P32657); assay: ScCHD-1 Enzyme Inhibition Assay; type: functional; settings: 30 µM; also: in the data most compounds retested in dose-response had high values
# Chromo domain-containing protein 1 (Saccharomyces cerevisiae (strain ATCC 204508 / S288c) (Baker's yeast)), sequence (P32657 whole entry, the tested form may be a part): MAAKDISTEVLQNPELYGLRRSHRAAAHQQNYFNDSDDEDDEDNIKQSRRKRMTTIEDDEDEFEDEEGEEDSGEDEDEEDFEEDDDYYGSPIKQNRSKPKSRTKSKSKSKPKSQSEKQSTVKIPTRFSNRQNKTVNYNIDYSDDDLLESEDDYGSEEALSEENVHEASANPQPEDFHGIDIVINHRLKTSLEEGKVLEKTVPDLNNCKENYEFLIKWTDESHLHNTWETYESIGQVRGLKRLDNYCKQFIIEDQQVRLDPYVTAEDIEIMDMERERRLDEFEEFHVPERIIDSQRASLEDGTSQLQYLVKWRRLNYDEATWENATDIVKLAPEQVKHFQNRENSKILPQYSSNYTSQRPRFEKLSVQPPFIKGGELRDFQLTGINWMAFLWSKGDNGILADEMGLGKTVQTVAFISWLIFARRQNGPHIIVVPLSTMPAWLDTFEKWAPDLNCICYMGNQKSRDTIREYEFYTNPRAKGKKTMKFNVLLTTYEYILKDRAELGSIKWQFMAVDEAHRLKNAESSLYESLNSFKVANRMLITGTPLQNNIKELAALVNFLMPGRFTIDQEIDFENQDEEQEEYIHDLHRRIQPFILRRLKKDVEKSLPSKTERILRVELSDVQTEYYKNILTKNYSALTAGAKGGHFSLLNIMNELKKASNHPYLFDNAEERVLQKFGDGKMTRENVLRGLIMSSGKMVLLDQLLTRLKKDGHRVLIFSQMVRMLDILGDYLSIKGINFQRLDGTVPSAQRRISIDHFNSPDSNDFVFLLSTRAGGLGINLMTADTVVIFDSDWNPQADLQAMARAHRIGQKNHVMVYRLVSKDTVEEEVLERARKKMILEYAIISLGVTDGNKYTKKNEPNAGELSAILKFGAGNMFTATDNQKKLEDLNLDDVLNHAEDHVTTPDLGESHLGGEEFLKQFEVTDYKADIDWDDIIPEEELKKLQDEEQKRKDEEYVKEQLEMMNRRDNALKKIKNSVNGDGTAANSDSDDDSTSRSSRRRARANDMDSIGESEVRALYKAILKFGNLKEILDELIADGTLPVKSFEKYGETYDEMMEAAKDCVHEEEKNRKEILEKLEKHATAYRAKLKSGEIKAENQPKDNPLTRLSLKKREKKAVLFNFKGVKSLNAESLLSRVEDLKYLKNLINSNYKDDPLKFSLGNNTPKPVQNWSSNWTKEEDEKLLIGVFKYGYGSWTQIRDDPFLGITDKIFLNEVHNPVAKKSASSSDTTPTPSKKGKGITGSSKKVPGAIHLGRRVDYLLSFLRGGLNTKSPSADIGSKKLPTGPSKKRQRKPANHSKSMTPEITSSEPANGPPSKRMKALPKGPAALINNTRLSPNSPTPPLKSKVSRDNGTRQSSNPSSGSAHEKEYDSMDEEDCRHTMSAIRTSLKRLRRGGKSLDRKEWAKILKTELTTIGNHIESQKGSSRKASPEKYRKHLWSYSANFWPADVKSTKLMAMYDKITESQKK
# Protein translocase subunit SecA (Escherichia coli (strain K12)), sequence (P10408 whole entry): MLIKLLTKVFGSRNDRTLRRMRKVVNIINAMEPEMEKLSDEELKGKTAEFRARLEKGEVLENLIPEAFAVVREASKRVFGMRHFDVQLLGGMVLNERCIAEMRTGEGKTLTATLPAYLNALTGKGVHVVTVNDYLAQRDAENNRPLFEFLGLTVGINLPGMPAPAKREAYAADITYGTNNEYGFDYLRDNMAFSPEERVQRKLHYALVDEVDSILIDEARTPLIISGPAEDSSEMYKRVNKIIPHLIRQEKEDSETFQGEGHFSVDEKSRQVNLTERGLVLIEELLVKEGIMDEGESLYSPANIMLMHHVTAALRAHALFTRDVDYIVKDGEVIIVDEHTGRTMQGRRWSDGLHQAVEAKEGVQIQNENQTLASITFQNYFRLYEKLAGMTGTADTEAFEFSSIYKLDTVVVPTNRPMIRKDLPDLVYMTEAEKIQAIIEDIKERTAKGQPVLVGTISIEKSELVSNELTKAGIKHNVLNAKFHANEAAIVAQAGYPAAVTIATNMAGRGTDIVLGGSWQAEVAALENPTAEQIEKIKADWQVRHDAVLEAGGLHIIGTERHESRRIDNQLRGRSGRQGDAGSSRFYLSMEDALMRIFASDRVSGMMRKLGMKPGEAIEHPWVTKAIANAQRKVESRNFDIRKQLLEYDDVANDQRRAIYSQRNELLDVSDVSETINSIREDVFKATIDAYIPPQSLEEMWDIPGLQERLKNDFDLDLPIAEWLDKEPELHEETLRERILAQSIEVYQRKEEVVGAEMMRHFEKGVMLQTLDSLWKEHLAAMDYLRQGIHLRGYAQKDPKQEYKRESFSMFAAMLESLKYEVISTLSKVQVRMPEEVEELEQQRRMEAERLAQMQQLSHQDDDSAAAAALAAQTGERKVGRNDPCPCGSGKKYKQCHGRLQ
SMILES,Percent Effect [1] [%],Percent Effect [2] [%],Percent Effect [3] [%],Percent Effect [4] [%],Percent Effect [5] [%],Percent Effect [6] [%],Percent Effect [7] [%],Percent Effect [8] [%],Percent Effect [9] [%],Percent Effect [10] [%],Percent Effect [11] [%]
Cc1ncc2c(n1)CCCC2NC(=O)c1ccncc1 (stereo not drawn),-8.52,2.6,-3.85,1.2,-1.87,-1.38,3.16,0.503,1.07,-3.7,-0.226
O=S1(=O)c2ccccc2C2(CCN(Cc3ccccc3)C2)N1CC1CC1 (stereo not drawn),-1.03,0,12.2,4.58,1.18,2.1,-0.264,32.1,3.19,3.85,2.59
CCCNC(=O)CN1CCN(Cc2csc(C(C)(C)C)n2)CC1,-7.74,2.53,-2.27,0.111,-4.63,-1.14,-7.62,20.3,2.46,-3.8,-1.83
Cn1ncc2c1CN(Cc1cccnc1)CC2COCC1CC1 (stereo not drawn),-0.107,2.74,-3.62,3.4,6.55,4.79,12.6,-15.1,4.17,8.64,-7.87
CCOc1ncccc1NC(=O)N1CCc2ccccc2C1,-2.4,-5.41,-19.1,3.06,-2.14,7.95,0,-3.53,-1.98,-1.22,9.66
CCOC(=O)C1CCN(Cc2csc(C(C)(C)C)n2)CC1,1.04,0,2.22,11,-3.12,9.89,-5.98,4.26,4.43,-3.8,-1.95
Cc1nnc2n1CCN(CCS(=O)(=O)c1ccccc1)C2,-2.96,15.6,2.16,8.34,1.69,-3.2,-2.03,27.6,2.91,14.6,-8
CC(=O)N(C)CC(=O)Nc1cccc(N2CCN(CC3CC3)CC2)c1,-6.27,5.41,-9.55,0.217,-1.86,-13.2,1.46,4.97,3.23,11.1,0.0532
